How the values were obtained:
Experiment in all cases: PBM binding z-score (relative to random genomic background probes); higher = stronger binding; sequences stand for … in GC…GCGATTGACAGCGTAGAATGAAGG
[1] = test system: FXR:RXRa (NR concentration 270 nM, RXRa partner concentration 90 nM)
Outline: (§1)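 Binding buffer was PBS pH 7.4 with 2% milk, 0.02% Triton X-100, 1 mM DTT, 0.2 mg/mL BSA and 0.4 mg/ml salmon testes DNA. In it, ligand-free nuclear receptor dimers were incubated 1 h on custom Agilent 4×180K protein-binding microarrays carrying double-stranded probes. Antibodies against each partner (one per run) detected binding, and z-scores were calculated against random background probes after regression normalization of scanned fluorescence.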

[2] = test system: LXRa:RXRa (NR concentration 270 nM, RXRa partner concentration 90 nM)
Outline: as §1

[3] = test system: LXRa homodimer (NR concentration 270 nM)
Outline: as §1

[4] = test system: LXRb:RXRa (NR concentration 270 nM, RXRa partner concentration 90 nM)
Outline: as §1

[5] = test system: LXRb homodimer (NR concentration 270 nM)
Outline: as §1

[6] = test system: PPARa:RXRa (NR concentration 270 nM, RXRa partner concentration 90 nM)
Outline: as §1

[7] = test system: PPARg:RXRa (NR concentration 180 nM, RXRa partner concentration 90 nM)
Outline: as §1

[8] = test system: PPARg:RXRa 270nM:90nM, anti-RXR (NR concentration 270 nM, RXRa partner concentration 90 nM)
Outline: as §1

[9] = test system: PPARg:RXRa 30nM:10nM, anti-RXR (NR concentration 30 nM, RXRa partner concentration 10 nM)
Outline: as §1

[10] = test system: PPARg:RXRa 90nM:30nM, anti-RXR (NR concentration 90 nM, RXRa partner concentration 30 nM)
Outline: as §1

[11] = test system: PPARg:RXRa DBDmut IVT, anti-RXR (DBD mutation: RXRa K156A/R161A, NR concentration 270 nM, RXRa partner concentration 90 nM)
Outline: as §1

[12] = test system: PPARg:RXRa IVT, anti-PPARg (NR concentration 270 nM, RXRa partner concentration 90 nM)
Outline: as §1

[13] = test system: PPARg DBDmut:RXRa IVT, anti-PPARg (DBD mutation: PPARg1 K132A/R137A, NR concentration 270 nM, RXRa partner concentration 90 nM)
Outline: as §1

[14] = test system: PPARg DBDmut IVT, anti-PPARg (DBD mutation: PPARg1 K132A/R137A, NR concentration 270 nM)
Outline: as §1

[15] = test system: PPARg homodimer (NR concentration 180 nM)
Outline: as §1

[16] = test system: PXR:RXRa (NR concentration 270 nM, RXRa partner concentration 90 nM)
Outline: as §1

[17] = test system: PXR homodimer (NR concentration 270 nM)
Outline: as §1

[18] = test system: RARa:RXR (NR concentration 270 nM, RXRa partner concentration 90 nM)
Outline: as §1

[19] = test system: RARa homodimer (NR concentration 270 nM)
Outline: as §1

[20] = test system: RARb:RXRa (NR concentration 270 nM, RXRa partner concentration 90 nM)
Outline: as §1

Sequence	PBM binding z-score [1]	PBM binding z-score [2]	PBM binding z-score [3]	PBM binding z-score [4]	PBM binding z-score [5]	PBM binding z-score [6]	PBM binding z-score [7]	PBM binding z-score [8]	PBM binding z-score [9]	PBM binding z-score [10]	PBM binding z-score [11]	PBM binding z-score [12]	PBM binding z-score [13]	PBM binding z-score [14]	PBM binding z-score [15]	PBM binding z-score [16]	PBM binding z-score [17]	PBM binding z-score [18]	PBM binding z-score [19]	PBM binding z-score [20]
AATACAGGGTCATCGTAGGCGAGAGTACGCACAG	7.5	6.16	2.08	4.6	1.54	5.94	6.58	6.21	2.48	4.92	2.84	4.14	3.29	1.01	2.21	4.29	1.03	5.1	1.25	4.37
ATAATGAGGTTAAGATCAGGGAAACAGAATACAT	2.39	2.59	0.379	2.15	0.727	3.79	3.01	2.48	1.48	2.19	3.08	3.32	1.83	1.92	1.15	1.31	0.654	2.22	0.709	2.22
ACTAGTTGGTCAGCGGAGGTCACACACAATTCGG	2.84	3.44	3.05	3.15	0.932	3.52	1.91	2.26	1.3	1.68	1.63	2.75	1.36	0.469	3.06	4.99	1.8	4.46	1.6	3.59
TCTTGTAGATCAGCAGGTTATGAAAGCTGGCCAA	0.122	0.0807	-0.501	0.444	-0.22	0.665	-0.222	1.29	2.49	1.59	1.43	0.523	-0.144	0.592	-0.672	0.11	-0.253	0.383	-0.663	0.164
CAAACTAGGTCAAGGTCAATGTCGGTTTGTGCCA	6.03	5	3.19	4.14	1.08	5.94	9.35	7.99	6.08	8.16	8.55	8.45	5.91	4.78	4.97	4.89	2.16	4.96	2.18	5.03
AGTCAAAGATCATCTAGGTAACGTAAGATATGCT	-0.125	0.0142	-0.0346	-0.0476	-0.391	0.828	1.67	1.54	0.643	1.16	0.742	2.23	0.348	0.62	-0.382	-0.211	-0.246	0.277	0.136	0.0858
GCTGCTAGGTCAACTGATGGTCAGCTTAAGCTCG	4.41	3.13	0.215	2.09	0.173	3.5	2.44	2.97	0.312	2.07	5.04	4.2	-0.326	-0.587	2.5	1.85	-0.712	3.1	-0.0481	4.24
GATGCAGGGTCAAGGCCAGAGTACGCGTATTGAT	6.64	3.82	-0.363	3.54	-0.254	5.74	5.22	4.93	1.79	3.61	1.47	3.42	-0.201	-0.81	1.2	3.59	0.224	3.86	0.306	4.54
CCTACTTGGCCAAAAAGGTCATTGATGCCGATAA	4.39	4.79	3.93	4.61	1.27	4.7	1.74	3.04	0.755	1.87	1.07	1.98	0.866	0.465	4.5	4.93	2.68	5.78	3.1	3.99
GGAAGGAGGGCATTCGAGTTGATAGCATGGCGAT	1.31	1.78	0.199	0.866	0.337	1.46	0.926	1.07	-0.0182	0.639	3.26	2.42	-0.146	0.314	0.39	3.38	1.3	0.52	-0.113	1.56
AGAACGAGGGCAATGAGTTGAAAGCACGGGTGGC	0.345	0.43	-0.528	-0.0192	-0.804	1.57	1.36	1.21	-0.135	0.569	3.01	2.76	0.626	-0.78	0.52	1.67	5.02	0.551	-0.34	2.03
CCTACTGTGCCACGAAAGGTCATTGATTCAGTGA	3.98	5.43	5.47	4.73	1.31	4.62	3.72	4.36	2	3.59	5.18	4.39	0.906	0.678	3.62	5.32	1.94	5.05	1.63	3.96
TAGCCTAGGTCATTGGGCGAGTATAGTACGCATC	4.55	3.24	0.459	2.06	0.053	3.51	2.65	2.83	0.405	1.8	1.88	3.05	0.311	-0.0966	1.15	1.59	-0.283	2.09	-0.259	3.69
AGTCAAAGATCACTAGGTAACGTAAGATTCAGCT	-0.239	0.0788	-0.206	0.152	-0.329	1.52	2.34	2.95	0.876	2.3	1.14	2.97	0.137	0.156	0.697	-0.103	0.0772	0.125	0.459	0.233

— the supplement of paper PMC6555819
